Assay results taken from PubChem BioAssay (NCI).
This is part of a sample that, as a whole, favours compounds with a hit. Of some 83,000 tested, about 20% had one in any assay.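 Testing used 96-well plates and a 48-hour single-concentration exposure. Example: -40 means 40% of the starting cells died.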 The source made the active and inactive calls. How the source made its calls: active means growth percent below 10; inactive means the rest.

Key:
Assay in all cases: NCI-60 one-dose screen, 48 h (100 = growth as untreated, 0 = no growth, -100 = all killed)
DU-145 prostate = settings: 10 µM unless noted
MALME-3M melanoma = settings: 10 µM unless noted
RXF 393 renal = settings: 10 µM unless noted
SF-295 CNS = settings: 10 µM unless noted
UACC-257 melanoma = settings: 10 µM unless noted
M14 melanoma = settings: 10 µM unless noted
SK-MEL-5 melanoma = settings: 10 µM unless noted
UACC-62 melanoma = settings: 10 µM unless noted
LOX IMVI melanoma = settings: 10 µM unless noted
SK-MEL-2 melanoma = settings: 10 µM unless noted
A498 renal = settings: 10 µM unless noted
CCRF-CEM leukemia = settings: 10 µM unless noted
OVCAR-4 ovarian = settings: 10 µM unless noted
IGROV1 ovarian = settings: 10 µM
OVCAR-3 ovarian = settings: 10 µM unless noted
BT-549 breast = settings: 10 µM
HCC-2998 colon = settings: 10 µM unless noted
K-562 leukemia = settings: 10 µM unless noted
HL-60(TB) leukemia = settings: 10 µM unless noted
SR leukemia = settings: 10 µM

Measured: growth

C=CCc1ccc(OC(=O)Cc2ccccc2)c(OC)c1
inactive: DU-145 prostate 111% | MALME-3M melanoma 86.8% | RXF 393 renal 110% | SF-295 CNS 95.7% | UACC-257 melanoma 120% | M14 melanoma 106% | SK-MEL-5 melanoma 102% | UACC-62 melanoma 114% | LOX IMVI melanoma 93.6% | SK-MEL-2 melanoma 80.6% | A498 renal 97.4% | CCRF-CEM leukemia 101% | OVCAR-4 ovarian 102% | IGROV1 ovarian 99.8% | OVCAR-3 ovarian 110% | BT-549 breast 106% | HCC-2998 colon 95.8%

CC(/C=N/N=C(N)N)=N\N=C(N)N
inactive: DU-145 prostate 65.5% | K-562 leukemia 56.1% | MALME-3M melanoma 126% | SF-295 CNS 85.5% | SK-MEL-5 melanoma 137% | UACC-62 melanoma 86.7% | LOX IMVI melanoma 67% | A498 renal 83.9% | HL-60(TB) leukemia 77.6% | CCRF-CEM leukemia 53% | SR leukemia 70.1% | OVCAR-4 ovarian 66.3%
active: SK-MEL-2 melanoma -5.97% | HCC-2998 colon -62.9%

Cc1cc(NC(=O)CCc2ccc(N3C(N)=NC(N)=NC3(C)C)cc2)ccc1S(=O)(=O)F
active: SF-295 CNS 5.44% | SK-MEL-2 melanoma -21.1% | CCRF-CEM leukemia -13% | SR leukemia -23.7%
inactive: DU-145 prostate 45.8% | K-562 leukemia 22.8% | MALME-3M melanoma 32.3% | M14 melanoma 48.2% | SK-MEL-5 melanoma 13.9% | UACC-62 melanoma 22.6% | LOX IMVI melanoma 18.1% | A498 renal 59.8% | HL-60(TB) leukemia 13.3% | OVCAR-4 ovarian 62.1% | OVCAR-3 ovarian 71.5%

N#[N+]c1cnc([O-])[nH]c1=O
inactive: DU-145 prostate 99.9% | K-562 leukemia 76% | MALME-3M melanoma 105% | SF-295 CNS 105% | UACC-257 melanoma 75.8% | M14 melanoma 108% | SK-MEL-5 melanoma 97% | UACC-62 melanoma 85.6% | LOX IMVI melanoma 85.2% | SK-MEL-2 melanoma 96.7% | A498 renal 85.9% | HL-60(TB) leukemia 67.4% | CCRF-CEM leukemia 69.9% | SR leukemia 64.8% | OVCAR-4 ovarian 100% | BT-549 breast 114%

CCC(C)[C@H]1O[C@]2(C=C[C@@H]1C)C[C@@H]1C[C@@H](C/C=C(\C)[C@@H](OC3C[C@H](OC)C(O[C@H]4C[C@H](OC)[C@@H](O)[C@H](C)O4)[C@H](C)O3)[C@@H](C)/C=C/C=C3\CO[C@@H]4[C@H](O)C(C)=C[C@@H](C(=O)O1)[C@]34O)O2 (some centres not stated)
active: SF-295 CNS -41.9% | UACC-257 melanoma -17.1% | M14 melanoma -46.7% | SK-MEL-5 melanoma -79.2% | UACC-62 melanoma -35% | LOX IMVI melanoma -93.1% | SK-MEL-2 melanoma -57.2% | A498 renal -24.9% | HL-60(TB) leukemia -26.2% | SR leukemia -28.1% | OVCAR-3 ovarian -72.3% | BT-549 breast -39.1% | HCC-2998 colon -49%
inactive: DU-145 prostate 11.4% | OVCAR-4 ovarian 16.4% | IGROV1 ovarian 13%

CCC1([N+](=O)[O-])COP(=O)(NCc2cccnc2)OC1 (configuration not stated)
inactive: DU-145 prostate 103% | K-562 leukemia 106% | RXF 393 renal 106% | SF-295 CNS 104% | UACC-257 melanoma 113% | M14 melanoma 109% | SK-MEL-5 melanoma 107% | UACC-62 melanoma 105% | LOX IMVI melanoma 102% | SK-MEL-2 melanoma 111% | A498 renal 94.3% | HL-60(TB) leukemia 107% | CCRF-CEM leukemia 101% | SR leukemia 105% | OVCAR-4 ovarian 112% | IGROV1 ovarian 118% | OVCAR-3 ovarian 113% | BT-549 breast 114% | HCC-2998 colon 115%

C[C@]12CC[C@@H]3c4ccc(OC(=O)Cc5ccc(N(CCCl)CCCl)cc5)cc4CC[C@H]3[C@@H]1CC[C@@H]2OC(=O)Cc1ccc(N(CCCl)CCCl)cc1
active: SK-MEL-2 melanoma -3.92%
inactive: DU-145 prostate 103% | K-562 leukemia 106% | MALME-3M melanoma 113% | SF-295 CNS 103% | M14 melanoma 107% | SK-MEL-5 melanoma 87% | UACC-62 melanoma 88% | LOX IMVI melanoma 108% | A498 renal 121% | HL-60(TB) leukemia 108% | CCRF-CEM leukemia 136% | SR leukemia 106% | OVCAR-4 ovarian 111% | OVCAR-3 ovarian 109%

CC(C)C1c2ccc(O)cc2Oc2nc(N)c(C#N)c(N)c21 (configuration not stated)
inactive: DU-145 prostate 115% | K-562 leukemia 92.5% | SF-295 CNS 107% | UACC-257 melanoma 105% | M14 melanoma 129% | SK-MEL-5 melanoma 91% | LOX IMVI melanoma 103% | SK-MEL-2 melanoma 109% | A498 renal 88.4% | HL-60(TB) leukemia 102% | CCRF-CEM leukemia 94.8% | SR leukemia 97.1% | OVCAR-4 ovarian 101% | IGROV1 ovarian 111% | OVCAR-3 ovarian 124% | BT-549 breast 84.2%

O=CN1N=C(c2ccccc2)CC1c1sc(N(CCCl)CCCl)nc1Cl (configuration not stated)
inactive: DU-145 prostate 111% | K-562 leukemia 78.1% | MALME-3M melanoma 111% | RXF 393 renal 108% | SF-295 CNS 94.8% | UACC-257 melanoma 97.4% | M14 melanoma 103% | SK-MEL-5 melanoma 98.5% | UACC-62 melanoma 67.5% | LOX IMVI melanoma 98.6% | SK-MEL-2 melanoma 77.2% | A498 renal 123% | HL-60(TB) leukemia 94% | CCRF-CEM leukemia 104% | SR leukemia 91.2% | OVCAR-4 ovarian 96.2% | IGROV1 ovarian 96% | BT-549 breast 95.3% | HCC-2998 colon 103%

Cc1ccc(C(=O)C2CN(C)CCC2(O)c2ccc(C)cc2)cc1 (configuration not stated)
inactive: DU-145 prostate 117% | K-562 leukemia 123% | MALME-3M melanoma 120% | RXF 393 renal 128% | SF-295 CNS 111% | UACC-257 melanoma 104% | M14 melanoma 113% | SK-MEL-5 melanoma 114% | UACC-62 melanoma 117% | LOX IMVI melanoma 98.9% | SK-MEL-2 melanoma 124% | A498 renal 94% | HL-60(TB) leukemia 106% | CCRF-CEM leukemia 106% | SR leukemia 101% | OVCAR-4 ovarian 106% | IGROV1 ovarian 124% | HCC-2998 colon 98.3%

CC1(C)N=C(N)N=C(N)N1c1ccc(OCCCCOc2ccc(S(=O)(=O)F)cc2)c(Cl)c1
active: SK-MEL-5 melanoma 9.68%
inactive: DU-145 prostate 24.6% | K-562 leukemia 16.8% | MALME-3M melanoma 45.9% | RXF 393 renal 27.9% | SF-295 CNS 16.3% | M14 melanoma 19% | UACC-62 melanoma 17.2% | LOX IMVI melanoma 14.7% | SK-MEL-2 melanoma 38.6% | A498 renal 29.3% | HL-60(TB) leukemia 19.3% | CCRF-CEM leukemia 16% | OVCAR-4 ovarian 57% | IGROV1 ovarian 33.1% | OVCAR-3 ovarian 28.4% | BT-549 breast 28.8% | HCC-2998 colon 32.4%

COc1cc(/C=C\c2cc(OC)c(OC)c(OC)c2)cc(N/C=C\C(=O)c2ccc(OC(F)(F)F)cc2)c1OC
inactive: DU-145 prostate 14.4% | UACC-257 melanoma 51.1% | SK-MEL-5 melanoma 27.6% | LOX IMVI melanoma 33.4% | HL-60(TB) leukemia 11% | OVCAR-4 ovarian 57.4% | IGROV1 ovarian 48.3% | BT-549 breast 44.8%
active: K-562 leukemia 4.67% | SF-295 CNS 9.29% | SK-MEL-2 melanoma -13.4% | A498 renal -1.24% | CCRF-CEM leukemia 8.99% | SR leukemia 4.84%

O=C(O)c1nn(Cc2ccc(Cl)cc2)c2ccccc12
inactive: DU-145 prostate 120% | K-562 leukemia 104% | MALME-3M melanoma 113% | RXF 393 renal 123% | UACC-257 melanoma 93.1% | M14 melanoma 107% | SK-MEL-5 melanoma 97.2% | LOX IMVI melanoma 101% | SK-MEL-2 melanoma 114% | A498 renal 96.5% | HL-60(TB) leukemia 103% | CCRF-CEM leukemia 98.7% | SR leukemia 97.3% | OVCAR-4 ovarian 100% | IGROV1 ovarian 122% | OVCAR-3 ovarian 132% | BT-549 breast 122% | HCC-2998 colon 120%

C[C@]12CC[C@H](OC3OC(O)C(O)C(O)C3O)C=C1CCC1C2CC[C@]2(C)[C@@H](c3ccc(=O)oc3)CC[C@]12O (some centres not stated)
active: DU-145 prostate -100% | K-562 leukemia -35.3% | MALME-3M melanoma -47.6% | RXF 393 renal -24.3% | SF-295 CNS -77.7% | M14 melanoma -81% | SK-MEL-5 melanoma -96.3% | UACC-62 melanoma -84.3% | LOX IMVI melanoma -84.4% | SK-MEL-2 melanoma -61.3% | A498 renal -23.3% | HL-60(TB) leukemia -57.3% | CCRF-CEM leukemia -33.8% | SR leukemia -42.7% | OVCAR-4 ovarian -41.9% | IGROV1 ovarian -12.1% | OVCAR-3 ovarian -99.2% | BT-549 breast -92.3% | HCC-2998 colon -90.4%
inactive: UACC-257 melanoma 112%

C[C@]12CCC(=O)CC1CC[C@@H]1C2CC[C@@]2(C)C1CC[C@@H]2OC(=O)CC[Se][Se]CCC(=O)O[C@H]1CCC2[C@@H]3CCC4CC(=O)CC[C@]4(C)C3CC[C@@]21C (some centres not stated)
active: HL-60(TB) leukemia 9.16%
inactive: DU-145 prostate 110% | MALME-3M melanoma 94.2% | RXF 393 renal 81.7% | SF-295 CNS 96.7% | UACC-257 melanoma 90.6% | M14 melanoma 78.7% | SK-MEL-5 melanoma 93.2% | UACC-62 melanoma 88.5% | LOX IMVI melanoma 80.8% | SK-MEL-2 melanoma 98.4% | A498 renal 84.6% | CCRF-CEM leukemia 100% | OVCAR-4 ovarian 83.2% | IGROV1 ovarian 97.3% | OVCAR-3 ovarian 109% | BT-549 breast 96.8% | HCC-2998 colon 108%

Cc1ccc(C[As+](c2ccccc2)(c2ccccc2)c2ccccc2)cc1
active: K-562 leukemia 9.47% | RXF 393 renal 8.64% | SF-295 CNS -15.6% | UACC-257 melanoma -17.5% | M14 melanoma 4.54% | SK-MEL-5 melanoma -65.3% | UACC-62 melanoma 8.38% | LOX IMVI melanoma -26.6% | SK-MEL-2 melanoma -16.9% | A498 renal -11% | HL-60(TB) leukemia -26.8% | IGROV1 ovarian 9.49% | BT-549 breast -4.76%
inactive: DU-145 prostate 23.8% | MALME-3M melanoma 25% | CCRF-CEM leukemia 16.3% | OVCAR-4 ovarian 23.6% | OVCAR-3 ovarian 13.9% | HCC-2998 colon 16.2%

O=C(NCCNC(=O)c1ccc([As](O)O)cc1)c1ccc([As](O)O)cc1
inactive: DU-145 prostate 103% | K-562 leukemia 116% | MALME-3M melanoma 108% | RXF 393 renal 105% | SF-295 CNS 107% | UACC-257 melanoma 103% | M14 melanoma 99.1% | SK-MEL-5 melanoma 95.6% | UACC-62 melanoma 99.7% | LOX IMVI melanoma 90.3% | SK-MEL-2 melanoma 103% | A498 renal 92% | HL-60(TB) leukemia 105% | CCRF-CEM leukemia 105% | SR leukemia 101% | OVCAR-4 ovarian 105% | IGROV1 ovarian 110% | OVCAR-3 ovarian 104% | BT-549 breast 111% | HCC-2998 colon 100%
